This passage reports growth results from PubChem BioAssay (NCI).

This is part of a sample that, as a whole, favours compounds with a hit. Of some 83,000 tested, about 20% had one in any assay.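 Each cell line was grown in a 96-well plate and treated with one concentration of compound for 48 hours. Values below 10 were considered active.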 Unmarked numbers belong to inactive results. Activity calls are given as the source filed them.

This assay deals with HOP-62 NSCLC. Put plainly: NCI-60 one-dose screen, 48 h (100 = growth as untreated, 0 = no growth, -100 = all killed). To be noted: 10 µM.
Take `COC(=O)[C@@H]1[C@H](O)[C@H](C)[C@H](O)[C@@](C)(O)/C=C\C=C(C)C(=O)Nc2c(C)c(OC(C)=O)c3c(c2O)C(=O)C(C)=C2OCOC(=C23)C(C)=C[C@@](C)(O)[C@H](O)[C@@H](C)[C@H]1OC(C)=O`: the growth was 111%.

Consider `O=C(CC(C(=O)c1ccccc1)N1CCOCC1)c1ccccc1` (centres undefined), for which the growth is 106%.

On to `COc1ccc(-c2nc(-c3nc4cc(Cl)c(F)cc4[nH]3)c3ccccn23)cc1`, for which the growth is 89.5%.

In the case of `CCCCCCCCCCCC[n+]1ccc(C(N)=O)cc1`, the growth was 33.7%.

Turning to `COC(=O)C1=NNC(=S)N(c2cc(C)[nH]n2)C(=O)C1`, the growth was 115%.

Consider `CCN1Cc2c(/C=C/c3ccccc3)nc3ccc(OC)cc3c2N(c2cccc(Cl)c2)C1`, for which the growth was 107%.

Take `O=C(Nc1ccncc1)C(=O)c1cn(S(=O)(=O)c2cccc3ccccc23)c2ccccc12`: the growth was 95.1%.

With `CCN(CC)CCOc1nc2cc(OC)c(OC)cc2c2c1-c1ccc(OC)cc1C2=O`, the growth is 60.9%.

`Nc1c(C(=O)Nc2cccc(F)c2)sc2nc3c(cc12)C(=O)CCC3`: the growth was 69.3%.

Take `CN(C)C=Nc1cc(Cl)ccc1Cl`: the growth is 99.9%.

For `CC12O[C@H](C[C@@H](O)[C@H]1O)n1c3ccccc3c3c4c(c5c6ccccc6n2c5c31)C(=O)N(CCCN)C4=O`, the growth was 25.3%.

In the case of `S=C1SCC(c2ccccc2)S1` (centres undefined), the growth is 108%.

In the case of `N=C(N)c1ccc(-c2ccc(-c3cccs3)o2)cc1`, the growth is 64.7%.

Regarding `CC(C)(C)c1cc(Br)cc(C(C)(C)C)c1O`, the growth is 120%.

Turning to `COc1cc(C(=O)/C=C/c2cc(-c3cc(OC)c(OC)c(OC)c3)n[nH]2)cc(OC)c1OC`, the growth was -30.1% (active).

As to `COc1cc(NC(=O)CCSc2nc3ccc(Cl)cc3c(=O)n2Cc2ccccc2)cc(OC)c1OC`, the growth was 57.2%.

On to `COc1ccc(-c2nn(-c3cccc(NC(=O)Nc4cccc(C(F)(F)F)c4)c3)cc2-c2ccncc2)cc1Cl`, for which the growth is 25.2%.

For the compound `COc1ccc(-c2nn(-c3cccc(NC(=O)c4ccc(Cl)c(Cl)c4)c3)cc2-c2ccncc2)cc1Cl`, the growth is 94%.

Take `CC(C)(C#N)Nc1ccccc1`: the growth is 108%.

For the compound `O=S(=O)(Nc1ccccn1)c1ccc(N=Nc2ccc(O)c3ncccc23)cc1`, the growth was 7.27% (active).

For the compound `CC(C)C[C@H](NC(=O)[C@H](Cc1cccc2ccccc12)NS(=O)(=O)c1cccc2cccnc12)B(O)O`, the growth is -72.3% (active).

Turning to `COc1cc(Cl)cc(-c2nn(-c3cccc(NC(=O)Nc4ccc(Cl)c(C(F)(F)F)c4)c3)cc2-c2ccncc2)c1`, the growth is 13.5%.

Regarding `O=C(Nc1ccc(CN2CCc3nc4cc(O)c(O)cc4cc32)cc1)c1ccc(Cl)c(Cl)c1`, the growth was 107%.

On to `CN(C)Cc1cn(-c2ncc(-c3ccc(C(F)(F)F)cc3)c(NC3CCCCCC3)n2)nn1`, for which the growth was 94.2%.

`O=C(CSSCC(=O)c1ccc(Cl)cc1)c1ccc(Cl)cc1`: the growth was 78.6%.

Take `COc1ccc2c(c1OC)O/C(=C\c1ncc([N+](=O)[O-])n1C)C2=O`: the growth is 56%.

Consider `Nc1ncn([C@@H]2O[C@H](CO)[C@@H](O)[C@H]2O)c(=O)n1`, for which the growth is 2.42% (active).

`CSC1=NCCCC1`: the growth was 112%.

As for `COc1ccc(/C=C2/CN(CCC#N)C/C(=C\c3ccc(OC)cc3)C2=O)cc1`, the growth was -38% (active).

`c1ccc([C@H]2CN3CCSC3=N2)cc1`: the growth is 109%.

`COc1cc(Cl)cc(-c2nn(-c3cccc(NC(=O)c4ccc(N5CCOCC5)c(C(F)(F)F)c4)c3)cc2-c2ccncc2)c1`: the growth is 52.2%.

Consider `COc1ccc(OC)c(/C=C/c2nc(SCc3ccccc3)n(-c3ccc(Cl)cc3)n2)c1`, for which the growth is 79.4%.

Take `COc1ccc(N=C2C(=Nc3ccc(OC)cc3)N(c3ccc(N(C)C)cc3)C(=S)N2c2ccc(OC)cc2)cc1`: the growth is 64.3%.

Regarding `CCCCCCN1CCN(Cc2ccc(N(CC)CC)cc2)C(=O)C1=O`, the growth was 33.3%.

As to `N#Cc1ncc(-c2ccc(C(F)(F)F)cc2)c(NCc2cc(C(F)(F)F)cc(C(F)(F)F)c2)n1`, the growth was 39.2%.

Regarding `COc1ccc2c(c1)O/C(=C\c1ccc([N+](=O)[O-])s1)C2=O`, the growth is 45.6%.

As for `CCCCN(CCCC)c1cc(C(=O)CCCCCN)c2ccccc2n1`, the growth was 110%.

On to `O=C(O)CCCCSc1ncnc2nc[nH]c12`, for which the growth is 96.7%.

In the case of `O=C(Nc1cccc(-n2cc(-c3ccncc3)c(-c3ccc(O)c(Cl)c3)n2)c1)c1cc(C(F)(F)F)cc(C(F)(F)F)c1`, the growth is 78.9%.
